Reference: PubChem BioAssay (Tox21)
Several values for one entry are separate records, joined by “and”; a condition that tells them apart may be missing. Identical values can stand only once. Results filed as inconclusive are left out. A call without a number means that no potency is given here. The source holds several records for some structures; these can differ, active in one and inactive in another. Activity calls are given as the source filed them. Unless noted, the call rests on the fitted dose curve; in most records, active means well fitted curve in the direction sought with a large enough effect in the repeat runs; inconclusive means weak or mixed curves; inactive means no such curve, though single readings can be large; an effect the other way counts as inactive or inconclusive.

Tests used:
[1] = qHTS assay to identify small molecule antagonists of the androgen receptor (AR) signaling pathway using the MDA cell line in the presence of 0.5 nM R1881 - cell viability counter screen (AID 1259242); further: nearly all actives have a fitted effect of over 45% in size
In short: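 MDA-kb2 cells (MMTV-luciferase, AR/GR responsive) were treated with compounds plus 0.5 nM R1881 (final) for 16 hr at 37C, 0% CO2. Viability was then read in the same wells as live-cell protease fluorescence (CellTiter-Fluor, 30 min).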

[2] = biological target: Estrogen receptor (Homo sapiens) (UniProt P03372); test: qHTS assay to identify small molecule antagonists of the estrogen receptor alpha (ER-alpha) signaling pathway using the BG1 cell line in the presence of 0.1 nM 17-beta-estradiol (AID 1259244); further: nearly all actives have a fitted effect of over 50% in size; further: potency means the concentration at half of the fitted maximal effect
Estrogen receptor (Homo sapiens), sequence (P03372 whole entry, looked up): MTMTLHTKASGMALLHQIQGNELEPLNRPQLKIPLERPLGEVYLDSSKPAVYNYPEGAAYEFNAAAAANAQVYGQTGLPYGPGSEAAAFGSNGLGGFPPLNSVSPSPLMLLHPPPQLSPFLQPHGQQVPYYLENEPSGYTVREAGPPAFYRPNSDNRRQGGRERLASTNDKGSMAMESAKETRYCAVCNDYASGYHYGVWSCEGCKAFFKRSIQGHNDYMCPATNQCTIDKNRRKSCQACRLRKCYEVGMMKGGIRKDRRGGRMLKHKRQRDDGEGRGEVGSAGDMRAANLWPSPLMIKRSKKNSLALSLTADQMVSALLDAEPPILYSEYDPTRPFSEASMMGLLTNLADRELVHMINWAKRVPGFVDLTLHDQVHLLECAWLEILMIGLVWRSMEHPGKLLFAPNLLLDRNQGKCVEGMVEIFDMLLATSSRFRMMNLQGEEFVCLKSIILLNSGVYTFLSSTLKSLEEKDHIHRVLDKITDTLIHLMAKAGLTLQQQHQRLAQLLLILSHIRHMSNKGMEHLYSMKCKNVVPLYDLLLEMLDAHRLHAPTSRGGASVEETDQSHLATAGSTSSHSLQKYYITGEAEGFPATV
In short: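 VM7Luc4E2 cells (endogenous full-length ER-alpha, 4×ERE-luciferase), kept 5 days in phenol red-free, charcoal-stripped FBS medium; 4,000 cells/well. Compounds added with 0.1 nM (final) 17beta-estradiol, 22 hr at 37C; luminescence read with ONE-Glo after 30 min.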

[3] = qHTS assay to identify small molecule HDAC inhibitors (AID 1259364); further: nearly all actives have a fitted effect of over 45% in size; further: potency means the concentration at half of the fitted maximal effect
In short: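 Wild-type HCT-116 cells, plated overnight at 37 C, exposed to compounds 2 hr at 37 C; luminogenic HDAC-Glo substrate then added 30 min at room temperature. Luminescence reports relative endogenous class I/II HDAC activity.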

[4] = qHTS assay to identify small molecule HDAC inhibitors - cell viability counter screen (AID 1259365); further: nearly all actives have a fitted effect of over 50% in size; further: potency means the concentration at half of the fitted maximal effect
In short: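 Cytotoxicity was gauged in wild-type HCT-116 cells after a brief 2hr treatment with DMSO-dissolved compounds at 37C and 5% CO2, using CellTiter-Glo luminescence developed for 30min at room temperature.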

[5] = qHTS assay to identify small molecule agonists of the sonic hedgehog signaling (Shh) pathway - cell viability counter screen (AID 1259366); further: nearly all actives have a fitted effect of over 50% in size; further: potency means the concentration at half of the fitted maximal effect
In short: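 Stable Gli1-Luc NIH/3T3 clone, 2,000 cells/well. Compound exposure 24hr at 37C. Read-out: CellTiter-Fluor fluorescence.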

[6] = qHTS assay to identify small molecule antagonists of the sonic hedgehog signaling (Shh) pathway - cell viability counter screen (AID 1259367); further: nearly all actives have a fitted effect of over 55% in size; further: potency means the concentration at half of the fitted maximal effect
In short: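 Seed 3T3 Gli1-Luc cells at 2,000 per well; incubate 4 hr; add compound in DMSO, then conditioned medium; incubate at 37C with 5% CO2; add CellTiter-Fluor after 23 hr; read fluorescence 1 hr later.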

[7] = qHTS assay to identify small molecule agonists of the sonic hedgehog signaling (Shh) pathway (AID 1259368; calls by dose curve;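 further: NIH/3T3-derived 3T3Gli1-Luc cells carrying a stable Gli1-driven firefly luciferase reporter; series mostly up to about 92 µM; nearly all actives have a fitted effect of over 15% in size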)
In short: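 NIH/3T3-derived 3T3Gli1-Luc cells with stably integrated Gli1-driven firefly luciferase, 2,000 cells/well, compounds added after 4 hr. Incubated 24 hr at 37C, 5% CO2; luminescence read after 30 min with luciferase reagent at room temperature.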

[8] = qHTS assay to identify small molecule antagonists of the estrogen receptor alpha (ER-alpha) signaling pathway using the BG1 cell line in the presence of 0.1 nM 17-beta-estradiol - cell viability counter screen (AID 1259241); further: nearly all actives have a fitted effect of over 40% in size
In short: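 Viability in VM7Luc4E2 cells after 22 hr compound exposure under 0.1 nM 17beta-estradiol stimulation, by CellTiter-Fluor.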

[9] = qHTS assay to identify small molecule phospholipidosis (PLD) inducers (AID 1259344; active means well fitted curve in the direction sought with a large enough effect; an effect the other way counts as inactive or inconclusive)
In short: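 Quantitative HTS in HepG2: compound plus LipidTOX Red dye for 24 h, paraformaldehyde fixation with Hoechst 33342, widefield high-content imaging; amiodarone as positive and DMSO as negative control.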

[10] = biological target: Androgen receptor (Homo sapiens) (UniProt P10275); test: qHTS assay to identify small molecule antagonists of the androgen receptor (AR) signaling pathway using the MDA cell line in the presence of 0.5 nM R1881 (AID 1259243); further: nearly all actives have a fitted effect of over 50% in size
Androgen receptor (Homo sapiens), sequence (P10275 whole entry, looked up): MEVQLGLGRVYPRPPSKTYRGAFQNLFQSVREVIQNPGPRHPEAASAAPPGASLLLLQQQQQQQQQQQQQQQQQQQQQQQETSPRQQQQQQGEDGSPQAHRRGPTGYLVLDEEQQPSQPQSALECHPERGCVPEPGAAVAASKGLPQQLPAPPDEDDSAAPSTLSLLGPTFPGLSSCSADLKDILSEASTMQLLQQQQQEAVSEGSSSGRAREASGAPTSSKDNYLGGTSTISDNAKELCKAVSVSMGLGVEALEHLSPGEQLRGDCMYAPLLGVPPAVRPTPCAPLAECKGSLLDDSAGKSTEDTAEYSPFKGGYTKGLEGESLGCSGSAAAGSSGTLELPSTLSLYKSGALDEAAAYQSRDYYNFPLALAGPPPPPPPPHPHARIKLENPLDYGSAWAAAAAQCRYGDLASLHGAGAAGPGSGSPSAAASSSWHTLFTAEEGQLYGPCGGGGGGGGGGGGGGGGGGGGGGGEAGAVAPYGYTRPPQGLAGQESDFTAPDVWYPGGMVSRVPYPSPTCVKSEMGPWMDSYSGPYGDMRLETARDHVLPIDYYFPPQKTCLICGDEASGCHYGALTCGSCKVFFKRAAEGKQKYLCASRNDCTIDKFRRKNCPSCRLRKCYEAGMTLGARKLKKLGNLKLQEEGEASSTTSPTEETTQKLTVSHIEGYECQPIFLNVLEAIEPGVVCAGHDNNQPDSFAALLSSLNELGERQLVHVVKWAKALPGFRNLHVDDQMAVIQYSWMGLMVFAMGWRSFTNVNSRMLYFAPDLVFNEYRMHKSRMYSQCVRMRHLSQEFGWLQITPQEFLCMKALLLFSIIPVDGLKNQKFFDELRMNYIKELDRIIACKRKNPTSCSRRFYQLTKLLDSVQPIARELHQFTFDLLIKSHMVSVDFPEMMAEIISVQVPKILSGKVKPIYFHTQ
In short: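 MDA-kb2 cells (MMTV-luciferase, responsive to AR and GR) at 3,000/well, rested 5 h at 37C, 0% CO2, then given compounds plus 0.5 nM R1881 (final) for 16 hr. Luciferase read with ONE-Glo after 30 min at room temperature.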

Row | Compound | Potency [1] | Potency [2] | Potency [3] | Potency [4] | Potency [5] | Potency [6] | outcome [7] | Potency [8] | outcome [9] | Potency [10] | PLD induction [9]
1 | Nc1ccc(-c2ccc(N)c(Cl)c2)cc1Cl | inactive | 48.6 µM (active) | inactive and 27.3 µM (active) | inactive | inactive and 7.18 µM (active) and 30.6 µM (active) | 2.27 µM (active) and 8.63 µM (active) | inactive | – | – | – | –
2 | COCC(=O)N(c1c(C)cccc1C)C(C)C(=O)OC (stereo unspecified) | – | inactive | inactive | inactive | inactive | inactive | inactive | inactive | inactive | – | –
3 | C=CCOC(Cn1ccnc1)c1ccc(Cl)cc1Cl (stereo unspecified) | inactive | – | inactive | inactive | inactive | inactive | inactive | – | inactive | – | –
4 | OCCOc1ccccc1 | inactive | inactive | inactive | inactive | inactive | inactive | inactive | – | inactive | – | –
5 | CNC | – | – | inactive | inactive | inactive | inactive | inactive | – | – | – | –
6 | CCCCCCCCCCCCCC[P+](CCCCCC)(CCCCCC)CCCCCC | – | 2.74 µM (active) and 3.09 µM (active) and 3.43 µM (active) | inactive | 34.5 µM (active) and 69.1 µM (active) and inactive | 13.7 µM (active) and 21.9 µM (active) and inactive | 15.4 µM (active) and 54.9 µM (active) and inactive | inactive | – | – | – | –
7 | CC[N+](CC)(CC)CC | – | – | inactive | inactive | inactive | inactive | inactive | – | inactive | – | –
8 | CCC(=O)C(CC(C)N(C)C)(c1ccccc1)c1ccccc1 (stereo unspecified) | – | inactive | inactive | – | – | 27.4 µM (active) | inactive | – | – | inactive | 2.52% [at 3.15 µM] (inactive)
9 | O=P1(N(CCCl)CCCl)NCCCO1 (stereo unspecified) | – | inactive | inactive | inactive | inactive | inactive | inactive | – | inactive | – | –
10 | CCCCCCCCCCCCn1cc[n+](C)c1 | – | – | inactive | inactive | 27.3 µM (active) [middle of 6 runs] | 31.2 µM (active) [middle of 5 runs] | inactive | – | – | – | –
11 | COc1ccc(N)cc1 | – | – | inactive | inactive | inactive | inactive | inactive | – | – | – | –
12 | CC(=O)O | – | – | inactive | inactive | inactive | inactive | inactive | – | – | – | –
13 | CCCCCCCCCCn1cc[n+](C)c1 | inactive | – | inactive | inactive | inactive | inactive | inactive | – | – | – | –
14 | O=C(O)CCl | – | – | inactive | inactive | inactive | inactive | inactive | – | – | – | –
15 | CCn1cc[n+](C)c1C | – | – | inactive | inactive | inactive | inactive | inactive | – | – | – | –
16 | CCCCCCCCCCCCCCCCn1cc[n+](C)c1 | – | – | inactive | inactive | – | – | inactive | – | – | – | –
17 | N#CS | – | – | inactive | inactive | inactive | inactive | inactive | – | – | – | –
18 | Cc1cc(Cl)ccc1OCC(=O)O | – | inactive | inactive | inactive | inactive | inactive | inactive | – | – | inactive | –
19 | CCC[N+]1(C)CCCCC1 | inactive | – | inactive | inactive | inactive | inactive | inactive | – | – | – | –

Row | Compound | Potency [1] | Potency [2] | Potency [3] | Potency [4] | Potency [5] | Potency [6] | outcome [7] | Potency [8] | outcome [9] | Potency [10] | PLD induction [9]
20 | COP(=O)(OC)C(O)C(Cl)(Cl)Cl (stereo unspecified) | – | – | inactive | inactive | inactive | inactive | inactive | – | inactive | – | –
21 | CCCC[N+]1(C)CCCCC1 | – | – | inactive | inactive | inactive | inactive | inactive | – | – | – | –
22 | CCCCCCn1cc[n+](C)c1 | – | – | inactive | inactive | inactive | inactive | inactive | – | – | – | –
23 | Oc1cccc2cccnc12 | – | – | inactive | inactive | – | – | inactive | – | inactive | – | –
24 | CCCCCCCCn1cc[n+](C)c1 | – | – | inactive | inactive | inactive | inactive | inactive | – | – | – | –
25 | Cc1cc(-c2ccc(N)c(C)c2)ccc1N | – | 34.4 µM (active) | 48.4 µM (active) | inactive | inactive | inactive | inactive | – | – | – | –
26 | CCCCCC[n+]1ccccc1 | – | – | inactive | inactive | inactive | inactive | inactive | – | – | – | –
27 | CCC[N+]1(C)CCCC1 | – | – | inactive | inactive | inactive | inactive | inactive | – | – | – | –
28 | O=[N+]([O-])O | inactive | – | inactive | inactive | inactive | inactive | inactive | – | – | – | –
29 | CCCCn1cc[n+](C)c1 | – | – | inactive | inactive | inactive | inactive | inactive | – | – | – | –
30 | CCCC[n+]1cccc(C)c1 | – | – | inactive | inactive | inactive | inactive | inactive | – | – | – | –
31 | O=c1nc(O)n(Cl)c(=O)n1Cl | – | – | inactive | inactive | inactive | inactive | inactive | – | – | – | –
32 | C[N+](C)(C)Cc1ccccc1 | – | inactive | inactive | inactive | inactive | inactive | inactive | – | – | – | –
33 | O=[N+]([O-])c1ccccc1O | – | – | inactive | inactive | inactive | inactive | inactive | – | – | – | –
34 | Cc1cc(Cl)ccc1N | – | – | inactive | inactive | inactive | inactive | inactive | – | – | – | –
35 | CCCCCCCCCCCCOS(=O)(=O)O | – | – | inactive | inactive | inactive | inactive | inactive | – | – | – | –
36 | O=c1[nH]c(=O)n(Cl)c(=O)n1Cl | – | – | inactive | inactive | inactive | inactive | inactive | – | inactive | – | –
37 | O=C(O)c1ccccc1O | – | – | inactive | inactive | inactive | inactive | inactive | – | – | – | –
